# Unmarked numbers belong to inactive results. For some assays here: Entries with a potency or affinity are not part of this list. Active and inactive are the calls of the source. Unless noted, the rule behind the calls is not given here.
# How the values were obtained:
# [1] = antimalarial activity against Dd2 strain (AID 2302;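 active = growth inhibition above 50% at the single 2 µM test dose, taken to imply half-maximal potency below 2 µM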;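 note: 0% = DMSO untreated growth and 100% = chloroquine plus artemisinin killed control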); conditions: P. falciparum Dd2 in RBCs, LDH growth readout, 72 h; at 2 µM; stronger effect = higher value
# [2] = human hepatoma cell viability loss – ATP luminescence, cytotoxicity control for P. falciparum antimalarial project, primary screen (AID 2303;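 active = inhibition above 50%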;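 note: 0% = DMSO wells and 100% = digitonin-killed cells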); conditions: HepG2 viability, 24-48 h, at 10 µM, stronger effect = higher value
# [3] = target: L-lactate dehydrogenase (Plasmodium falciparum (isolate CDC / Honduras)) (UniProt Q27743); assay: PfLDH activity inhibition – cell lysate, 3D7 strain, counter-screen for P. falciparum growth inhibition project (AID 2304);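 note: 0% = vehicle and 100% = reference inhibitor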; conditions: P. falciparum 3D7 crude extract, LDH APAD/NBT absorbance; at 2 µM; stronger effect = higher value
# [4] = inhibition of 3D7 malaria parasite growth – strain 3D7 (AID 2306);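 note: 0% = DMSO wells and 100% = chloroquine plus artemisinin control wells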; conditions: P. falciparum 3D7 erythrocytic growth, LDH absorbance, 72 h; at 2 µM; stronger effect = higher value
# [5] = target: Calcium-dependent protein kinase 1 (Plasmodium falciparum (isolate 3D7)) (UniProt P62344); assay: PfCDPK1 kinase inhibitors, biochemical, TCAMS library (AID 1159585; cut-off not given, nearly all actives have IC50 up to about 0.98 µM;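 note: inhibitors leave more ATP so luminescence rises with inhibition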); conditions: recombinant PfCDPK1, Kinase-Glo ATP depletion luminescence
# [6] = target: Plasmodium falciparum protein kinase 6 (PK6, PF3D7_1337100) (UniProt Q8IDW1); assay: PfPK6 kinase inhibitors, biochemical, TCAMS library (AID 1159586); conditions: recombinant PfPK6, Kinase-Glo ATP depletion luminescence
# [7] = target: Protein kinase 7 (PK7), Plasmodium falciparum 3D7 (PF3D7_0213400) (UniProt Q7YTF7); assay: inhibition of Plasmodium PK7 catalytic activity – biochemical, TCAMS antimalarial set, Kinase-Glo luminescence (AID 1159587); conditions: recombinant PfPK7, Kinase-Glo ATP depletion luminescence
# [8] = target: Calcium-dependent protein kinase 4 (Plasmodium falciparum (isolate 3D7)) (UniProt Q8IBS5); assay: PfCDPK4 kinase inhibitors, biochemical, TCAMS library (AID 1159588; cut-off not given, nearly all actives have IC50 up to about 0.91 µM); conditions: recombinant PfCDPK4, Kinase-Glo ATP depletion luminescence
# Chain of Calcium-dependent protein kinase 4 (Plasmodium falciparum (isolate 3D7)) (Q8IBS5 whole entry, looked up): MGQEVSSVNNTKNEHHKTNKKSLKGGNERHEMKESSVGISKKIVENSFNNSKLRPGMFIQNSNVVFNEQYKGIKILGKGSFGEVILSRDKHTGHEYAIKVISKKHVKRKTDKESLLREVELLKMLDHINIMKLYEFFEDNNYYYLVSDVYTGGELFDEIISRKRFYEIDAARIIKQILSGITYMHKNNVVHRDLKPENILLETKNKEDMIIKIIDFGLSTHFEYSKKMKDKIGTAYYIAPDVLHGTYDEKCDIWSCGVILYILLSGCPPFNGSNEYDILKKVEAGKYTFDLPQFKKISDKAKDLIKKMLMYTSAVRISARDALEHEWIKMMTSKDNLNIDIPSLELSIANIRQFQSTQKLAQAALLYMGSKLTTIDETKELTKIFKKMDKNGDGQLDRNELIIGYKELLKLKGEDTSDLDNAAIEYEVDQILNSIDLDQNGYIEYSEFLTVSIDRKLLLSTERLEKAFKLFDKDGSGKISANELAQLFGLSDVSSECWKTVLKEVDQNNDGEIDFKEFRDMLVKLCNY
# Chain of Plasmodium falciparum protein kinase 6 (PK6, PF3D7_1337100) (Q8IDW1 1-305): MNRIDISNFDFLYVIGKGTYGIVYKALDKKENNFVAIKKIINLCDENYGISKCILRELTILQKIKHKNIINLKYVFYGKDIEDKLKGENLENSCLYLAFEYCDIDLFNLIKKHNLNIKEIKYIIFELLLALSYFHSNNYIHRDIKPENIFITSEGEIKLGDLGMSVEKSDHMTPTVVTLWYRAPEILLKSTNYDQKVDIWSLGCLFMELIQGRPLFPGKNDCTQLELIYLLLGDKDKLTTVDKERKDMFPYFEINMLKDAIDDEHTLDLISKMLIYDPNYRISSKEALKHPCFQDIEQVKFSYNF
# Chain of L-lactate dehydrogenase (Plasmodium falciparum (isolate CDC / Honduras)) (Q27743 whole entry, looked up): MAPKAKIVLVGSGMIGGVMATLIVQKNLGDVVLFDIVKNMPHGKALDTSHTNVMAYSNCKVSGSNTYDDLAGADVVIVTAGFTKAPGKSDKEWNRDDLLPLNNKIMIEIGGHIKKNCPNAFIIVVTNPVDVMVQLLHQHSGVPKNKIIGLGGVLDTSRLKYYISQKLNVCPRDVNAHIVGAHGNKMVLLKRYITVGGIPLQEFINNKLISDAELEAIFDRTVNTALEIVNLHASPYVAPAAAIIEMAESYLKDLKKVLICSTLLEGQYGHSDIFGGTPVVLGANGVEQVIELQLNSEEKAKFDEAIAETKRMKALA
# Chain of Calcium-dependent protein kinase 1 (Plasmodium falciparum (isolate 3D7)) (P62344 whole entry, looked up): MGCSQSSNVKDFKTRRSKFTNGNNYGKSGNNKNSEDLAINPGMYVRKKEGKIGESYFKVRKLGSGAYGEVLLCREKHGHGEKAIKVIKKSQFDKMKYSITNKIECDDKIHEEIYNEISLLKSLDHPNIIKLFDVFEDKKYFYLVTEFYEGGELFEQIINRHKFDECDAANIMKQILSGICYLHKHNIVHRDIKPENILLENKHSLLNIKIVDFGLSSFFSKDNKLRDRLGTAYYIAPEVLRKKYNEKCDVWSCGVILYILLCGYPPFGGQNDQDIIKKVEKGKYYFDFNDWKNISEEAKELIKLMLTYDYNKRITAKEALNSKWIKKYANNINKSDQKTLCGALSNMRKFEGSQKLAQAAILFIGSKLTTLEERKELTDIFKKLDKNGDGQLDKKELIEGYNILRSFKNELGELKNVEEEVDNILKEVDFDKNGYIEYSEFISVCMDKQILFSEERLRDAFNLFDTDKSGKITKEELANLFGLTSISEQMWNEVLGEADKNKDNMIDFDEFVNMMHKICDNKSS
# Chain of Protein kinase 7 (PK7), Plasmodium falciparum 3D7 (PF3D7_0213400) (Q7YTF7 1-343): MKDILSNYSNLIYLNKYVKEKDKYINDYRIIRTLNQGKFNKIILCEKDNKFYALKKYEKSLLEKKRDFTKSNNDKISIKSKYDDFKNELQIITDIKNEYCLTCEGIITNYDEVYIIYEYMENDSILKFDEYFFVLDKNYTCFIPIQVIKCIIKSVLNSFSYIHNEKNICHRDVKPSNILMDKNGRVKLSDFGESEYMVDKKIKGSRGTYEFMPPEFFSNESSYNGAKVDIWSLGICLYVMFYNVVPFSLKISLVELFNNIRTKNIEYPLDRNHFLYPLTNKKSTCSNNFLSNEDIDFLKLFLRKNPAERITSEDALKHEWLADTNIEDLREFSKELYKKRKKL
SMILES,growth inhibition [1],inhibition [2],inhibition [3] [%],growth inhibition [4],outcome [5],outcome [6],outcome [7],outcome [8]
COc1ccc(Nc2nccc(-c3c(-c4cccc(NC(=O)c5c(F)cccc5F)c4)nn4ccccc34)n2)cc1Cl,71% (active),61% (active),-1,95% (active),inactive,inactive,inactive,inactive
O=C(NC1CCN(Cc2ccccc2)CC1)c1cccc(Nc2nc(-c3ccccc3)cs2)c1,3%,70% (active),3,84% (active),inactive,inactive,inactive,inactive
COc1cc(CN2CCC(N3CCc4cc(NC(=O)c5cc(C)on5)ccc43)C2)ccc1F (stereo not given),96% (active),1%,0,91% (active),inactive,inactive,inactive,inactive
CCCCN1CCN(Cc2cccc(NC(=O)c3ccc(Cl)c(Cl)c3)c2)CC1,24%,21%,1,88% (active),inactive,inactive,inactive,inactive
Cc1ccccc1-c1nc2c(CN3CCC(O)(c4ccccc4)CC3)c(O)ccc2[nH]1,61% (active),27%,4,92% (active),inactive,inactive,inactive,inactive
O=C(Nc1ccccc1O)C1CCN(c2ncnc3cc(-c4ccc(F)cc4)sc23)CC1,94% (active),10%,4,97% (active),inactive,inactive,inactive,inactive
Cc1cc(NCCC(=O)NCCOc2ccccc2)nc(NCCOc2ccccc2)n1,20%,8%,0,92% (active),inactive,inactive,inactive,inactive
CCOc1cc(C(=O)Nc2ccc3nc(N4CCN(C)CC4)cc(C)c3c2)cc(OCC)c1OCC,50% (active),14%,-1,97% (active),inactive,inactive,inactive,inactive
CC(C)(C(=O)Nc1ccc(C2CCC(NCC3CC3)CC2)c(Cl)c1)c1cccc(OC(F)F)c1 (stereo not given),23%,34%,-4,99% (active),inactive,inactive,inactive,inactive
CN1CCC(N2CCN(c3ccc4c(=O)nc(CCc5cccc(F)c5F)n(CC(=O)N(C)Cc5ccc(-c6ccc(C(F)(F)F)cc6)cc5)c4n3)CC2)CC1,99% (active),15%,2,100% (active),inactive,inactive,inactive,inactive
CC(=O)Nc1ccc(C(=O)Nc2cccc(-c3cccc(-c4nc5ccc(F)cc5[nH]4)c3)c2)cn1,98% (active),-5%,1,99% (active),inactive,inactive,inactive,inactive
Cc1cc2c(NC(=O)NC3CCN(CCc4ccccc4Cl)CC3)cccc2cn1,46%,13%,0,102% (active),inactive,inactive,inactive,inactive
COc1cccc(CNC[C@@H](O)[C@H](Cc2ccccc2)NC(=O)c2cc(C(C)C)cc(N3CCCC3=O)c2)c1,61% (active),1%,-4,95% (active),inactive,inactive,inactive,inactive
Cc1cc(NC(=O)NCCN2CCC(NC(=O)c3ccc(Cl)cc3)CC2)c2ccccc2n1,54% (active),-4%,-2,90% (active),inactive,inactive,inactive,inactive
CCN(CCCN1CCCCC1)c1cc(C)nc(Nc2ccc(C)cc2)n1,10%,17%,-1,101% (active),inactive,inactive,inactive,inactive
Cc1cccc2[nH]c(-c3cccc(-c4cccc(CNCc5ccccc5)c4)c3)nc12,56% (active),3%,-1,101% (active),inactive,inactive,inactive,inactive
Nc1nc(N)c2c(CCc3ccc(Cl)c(Cl)c3)cccc2n1,83% (active),51% (active),6,101% (active),inactive,inactive,inactive,inactive
Cc1[nH]nc2ccc(-c3ccc4nccc(N5CCC(N)CC5)c4c3)cc12,100% (active),67% (active),-3,101% (active),inactive,inactive,inactive,inactive
NC(=O)COc1c(C2CCN(CCN3CCC(CNC(=O)c4ccc(-c5ccc(C(F)(F)F)cc5)cc4)CC3)CC2)ccc2c1CCCC2,68% (active),32%,-1,87% (active),inactive,inactive,inactive,inactive
Cc1cc(C(=O)NCc2ccc(-c3c(C)noc3C)cc2)n(-c2ccccc2)n1,90% (active),4%,3,92% (active),inactive,inactive,inactive,inactive

SMILES,growth inhibition [1],inhibition [2],inhibition [3] [%],growth inhibition [4],outcome [5],outcome [6],outcome [7],outcome [8]
CCCNc1ccc(-c2cc(C(N)=O)c3[nH]cc(C4CCN(S(=O)(=O)CC)CC4)c3c2)cn1,42%,6%,-1,99% (active),inactive,inactive,inactive,inactive
Cc1[nH]c2ccccc2c(=O)c1Br,84% (active),2%,3,94% (active),inactive,inactive,inactive,inactive
O=C(Nc1cccc(OCc2ccccc2)c1)c1ccc(CN2CCC(Cc3ccccc3)CC2)cc1,27%,41%,3,100% (active),inactive,inactive,inactive,inactive
Cc1cccc2[nH]c(-c3ccc(-c4ccc(CNCCCN5CCCC5=O)cc4)cc3)nc12,47%,7%,-5,100% (active),inactive,inactive,inactive,inactive
COc1ccc(C2CC(=O)C3=C(C2)NC(C)=C(C(=O)OC(C)C)C3c2ccc(O)cc2)cc1OC (stereo not given),98% (active),-1%,-3,99% (active),inactive,inactive,inactive,inactive
CCOC(=O)C(C(=O)OCC)c1nc(C)ns1,-3%,10%,-3,99% (active),inactive,inactive,inactive,inactive
O=C(NC1CCCCN(Cc2ccccc2O)C1)c1cccc(C(F)(F)F)c1 (stereo not given),64% (active),-4%,-6,93% (active),inactive,inactive,inactive,inactive
Nc1nc(N)c2nc(C3CC=CCC3)c(N)nc2n1 (stereo not given),0%,67% (active),-5,95% (active),inactive,inactive,inactive,inactive
Cc1nc(N)nc(N)c1-c1ccc2ccccc2c1,2%,60% (active),6,97% (active),inactive,inactive,inactive,inactive
CN1CCCN(Cc2cccc(-c3cccc(NC(=O)c4cccc(Cl)c4)c3)c2)CC1,20%,17%,-4,96% (active),inactive,inactive,inactive,inactive
Cc1cc(N)c2cc(NC(=O)c3cccc4ccccc34)ccc2n1,13%,18%,4,98% (active),inactive,inactive,inactive,inactive
FC(F)(F)c1ccc2nc(-c3cccc(-c4cccc(CNCCc5ccncc5)c4)c3)[nH]c2c1,97% (active),31%,-8,99% (active),inactive,inactive,inactive,inactive
c1ccc(-c2cccnn2)cc1,6%,-7%,0,98% (active),inactive,inactive,inactive,inactive
COc1cc2c(c(Cl)c1OC)CCN(C(=O)C(F)(F)F)CC2c1ccccc1 (stereo not given),101% (active),7%,8,101% (active),inactive,inactive,inactive,inactive
COc1cc(NC(=O)Nc2ccnc3ccccc23)cc(OC)c1,34%,11%,-6,98% (active),inactive,inactive,inactive,inactive
COc1ccc(CCn2c(=N)c(C(=O)NCc3ccc(C)cc3)cc3c(=O)n4ccccc4nc32)cc1,16%,13%,-3,97% (active),inactive,inactive,inactive,inactive
CCN(CCCN1CCCCC1)c1cc(C)nc(Nc2ccc(C)cc2C(F)(F)F)n1,35%,23%,-2,101% (active),inactive,inactive,inactive,inactive
COc1ccc2c(ccc3c2ncc2c(=O)n(-c4ccccc4)[nH]c23)c1,92% (active),-2%,4,95% (active),inactive,inactive,inactive,inactive
O=C(NCCCc1ccccc1)c1csc(C2CCCN(C(=O)c3ccc(O)c(-c4ccccc4)c3)C2)n1 (stereo not given),97% (active),5%,5,97% (active),inactive,inactive,inactive,inactive
CCOC(=O)CNC(=O)N(CCN(Cc1ccccc1)C(=O)NCC(=O)OCC)Cc1ccccc1,-1%,9%,5,98% (active),inactive,inactive,inactive,inactive

# — PubChem BioAssay
